Experimental data reported in PubChem BioAssay AID1159580 (chemical genetic matrix, 2015).
Where “and” joins values, the source holds several entries; their conditions need not be identical. Equal values may be shown once. Screen size: about 5,500 compounds; about 2,000 (36%) were called active. Another 18% or so got no clear call; they are omitted. Cut-off read from the data, not from the text of the source: active = normalized growth mostly below about 0.91 (no sharp cut-off); inconclusive = no clear call, values can overlap the other calls; inactive = mostly above about 0.92. The list shows a part of the results.

Test: chemical genetic growth profiling, strain panel (AID 1159580);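 note: tested at 20 µM; growth read once vehicle control cultures reached saturation at 30 °C; 1 = growth at the plate median or of vehicle wells; lower values mean less growth of the strain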
Details: S. cerevisiae deletion strains, growth OD

Measured: normalized growth

Cc1cccc(C)c1NC1=NCCCS1
inactive: locus YAL013W, strain DEP1, active compounds read low 0.999 | locus YAL021C, strain ccr4, active compounds read low 1.03 | locus YAL026C, strain drs2, active compounds read low 0.986 | locus YAL030W, strain snc1, active compounds read low 1 | locus YAL040C, strain CLN3, active compounds read low 0.978 | locus YBL061C, strain skt5, active compounds read low 1 | locus YBR009C, strain hhf1, active compounds read low 1.02 | locus YBR021W, strain FUR4, active compounds read low 0.99 | locus YBR023C, strain chs3, active compounds read low 1.02 | locus YBR171W, strain sec66, active compounds read low 1.02 | locus YBR229C, strain ROT2, active compounds read low 1 | locus YBR231C, strain swc5, active compounds read low 0.997 | locus YBR279W, strain paf1, active compounds read low 1 | locus YCL011C, strain gbp2, active compounds read low 1.02 | locus YCL016C, strain dcc1, active compounds read low 1 | locus YCL029C, strain bik1, active compounds read low 0.974 | locus YCL061C, strain MRC1 (second series), active compounds read low 1.01 | locus YCL061C, strain MRC1, active compounds read low 1 | locus YCL069W, strain vba3, active compounds read low 1 | locus YCR088W, strain abp1, active compounds read low 1 | locus YDL005C, strain med2, active compounds read low 0.995 | locus YDL035C, strain GPR1, active compounds read low 0.979 | locus YDL040C, strain nat1, active compounds read low 1 | locus YDL074C, strain BRE1, active compounds read low 1.03 | locus YDL101C, strain DUN1, active compounds read low 1 | locus YDL134C, strain PPH21, active compounds read low 0.982 | locus YDL185W, strain tfp1, active compounds read low 0.947 | locus YDL192W, strain arf1, active compounds read low 0.987 | locus YDR001C, strain nth1, active compounds read low 1.01 | locus YDR069C, strain doa4, active compounds read low 1.02 | locus YDR101C, strain arx1, active compounds read low 0.995 | locus YDR137W, strain rgp1, active compounds read low 1 | locus YDR150W, strain NUM1, active compounds read low 0.996 and 1.01 | locus YDR159W, strain sac3, active compounds read low 0.991 | locus YDR162C, strain NBP2, active compounds read low 0.97 | locus YDR195W, strain ref2 0.977 | locus YDR297W, strain sur2, active compounds read low 1.01 | locus YDR318W, strain mcm21, active compounds read low 0.972 | locus YDR334W, strain swr1, active compounds read low 1.01 | locus YDR335W, strain msn5, active compounds read low 1.01 | locus YDR363W, strain ESC2, active compounds read low 1.02 | locus YDR388W, active compounds read low 0.994 | locus YDR392W, strain spt3, active compounds read low 1.01 | locus YDR502C, strain sam2, active compounds read low 0.991 | locus YEL003W, strain gim4, active compounds read low 1.01 | locus YEL037C, strain rad23, active compounds read low 1.01 | locus YEL061C, strain CIN8 (second series), active compounds read low 1.01 | locus YEL061C, strain CIN8, active compounds read low 1 | locus YER002W, strain NOP16, active compounds read low 1.01 | locus YER015W, strain faa2, active compounds read low 1.01 | locus YER016W, strain bim1, active compounds read low 1.01 | locus YER110C, active compounds read low 0.976 | locus YER111C, strain swi4, active compounds read low 1.01 | locus YER155C, strain BEM2 (second series), active compounds read low 1.01 | locus YER155C, strain BEM2, active compounds read low 0.995 | locus YER167W, strain BCK2, active compounds read low 0.99 | locus YFR010W, strain ubp6, active compounds read low 1.02 | locus YGL078C, strain dbp3, active compounds read low 0.983 | locus YGL086W, strain mad1, active compounds read low 0.998 | locus YGL167C, strain pmr1, active compounds read low 1.01 | locus YGL173C, strain kem1, active compounds read low 1.01 | locus YGL227W, strain vid30, active compounds read low 1 | locus YGL240W, strain doc1, active compounds read low 0.992 | locus YGL248W, strain PDE1, active compounds read low 1.01 | locus YGL253W, strain hxk2, active compounds read low 1.01 | locus YGR135W, strain pre9, active compounds read low 0.967 | locus YGR229C, strain SMI1, active compounds read low 0.996 | locus YGR252W, strain gcn5, active compounds read low 1 | locus YHR013C, strain ard1, active compounds read low 1.01 | locus YHR027C, strain rpn1, active compounds read low 0.992 | locus YHR030C, strain SLT2, active compounds read low 0.995 and 1.02 | locus YHR079C, strain IRE1 (second series), active compounds read low 0.981 | locus YHR079C, strain IRE1, active compounds read low 1.04 | locus YHR094C, strain hxt1, active compounds read low 0.989 | locus YHR129C, strain ARP1, active compounds read low 0.988 | locus YHR142W, strain chs7, active compounds read low 1.01 | locus YHR200W, strain rpn10, active compounds read low 0.96 | locus YIL066C, strain RNR3, active compounds read low 1 | locus YIL073C, strain SPO22, active compounds read low 0.86 | locus YIL125W, strain kgd1, active compounds read low 0.987 | locus YIR030C, strain dcg1, active compounds read low 0.975 | locus YJL092W, strain hpr5, active compounds read low 1 | locus YJL095W, strain BCK1 (second series), active compounds read low 1 | locus YJL095W, strain BCK1, active compounds read low 1.03 and 1.04 | locus YJL115W, strain asf1, active compounds read low 1.01 | locus YJL129C, strain trk1, active compounds read low 1 | locus YJL134W, strain LCB3, active compounds read low 0.994 | locus YJL154C, strain vps35, active compounds read low 1.01 | locus YJL164C, strain tpk1, active compounds read low 1.01 | locus YJL166W, strain qcr8, active compounds read low 1.01 | locus YJL168C, strain set2, active compounds read low 0.99 | locus YJL187C, strain SWE1 (second series), active compounds read low 1.03 | locus YJR043C, strain POL32, active compounds read low 1.02 | locus YJR066W, strain TOR1, active compounds read low 0.955
